{
  "source": "paper PMC5540273",
  "about": "(PLoS ONE, 2017)",
  "data": [
    {"test_system": "T1, JNK1", "T1 construct": "gene MAPK8", "conditions": "concentration: 1 μM, replicates: in singlicate; n = 1", "units": {"%Inh": "%"}, "values": [
      {"compound": "COc1ccc(Nc2nccc(N3CCC(NC(=O)Nc4cccc(OC)c4)C3)n2)cc1", "note": "(stereo not shown) [GSK1379742];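 note: KINOMEscan kinase panel screen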", "%Inh": 14},
      {"compound": "Cc1ccc(C)c(NC(=O)NC2CCN(c3ccnc(Nc4ccc(F)cc4)n3)C2)c1", "note": "(stereo not shown) [GSK1379720]", "%Inh": 45},
      {"compound": "c1ccc(-c2n[nH]cc2Nc2ccnc3ccccc23)nc1", "note": "[GW694077]", "%Inh": 92.6},
      {"compound": "COc1cc(Nc2nccc(N3CCC(NC(=O)Nc4cccc(C(C)=O)c4)C3)n2)cc(OC)c1OC", "note": "(stereo not shown) [GSK1379753]", "%Inh": 41},
      {"compound": "O=C(Nc1cccc(-c2nn3ncccc3c2-c2ccnc(Nc3ccccc3)n2)c1)c1c(F)cccc1F", "note": "[GSK198271]", "%Inh": 31},
      {"compound": "c1ccc(-c2cnc3nccnn23)cc1", "note": "[AH20685]", "%Inh": 54},
      {"compound": "Cl.c1ccc(-c2ccc3c(Nc4ccc5[nH]ncc5c4)ccnc3c2)nc1", "note": "[GW440137]", "%Inh": 9},
      {"compound": "Fc1ccc(-c2ncn(C3CCNCC3)c2-c2ccnc(Oc3ccc(-c4ccccc4)cc3)n2)cc1", "note": "[SB-245391]", "%Inh": 36},
      {"compound": "Clc1ccc(-c2nn3ncccc3c2-c2ccnc(Nc3ccc4c(c3)OCCO4)n2)cc1", "note": "[GW829116]", "%Inh": 99.2},
      {"compound": "Cc1ccc(F)c(C(=O)Nc2cccc(-c3nn4ccccc4c3-c3ccnc(Nc4cccc(F)c4)n3)c2)c1F", "note": "[GSK361061]", "%Inh": 29},
      {"compound": "CNC(=O)c1ccccc1Nc1nc(Nc2ccc(N3CCOCC3)cc2)ncc1Cl.Cl", "note": "[GSK1576028]", "%Inh": 100},
      {"compound": "Cc1cccc(Nc2nc(N[C@H]3CCNC3)ncc2C(N)=O)c1.Cl", "note": "[GSK2197149]", "%Inh": 67},
      {"compound": "CCn1c(-c2nonc2N)nc2c(C#CC(C)(C)O)nc(OC[C@H](N)c3ccccc3)cc21", "note": "[GSK943949]", "%Inh": 0},
      {"compound": "COc1cc(Nc2ncc3c(C)nc(-c4cc5ccccc5[nH]4)n3n2)cc(OC)c1OC", "note": "[GW869516]", "%Inh": 11},
      {"compound": "Cl.NC(=O)c1cccc(Nc2nccc(Nc3ccc(Oc4c(Cl)cccc4Cl)c(Cl)c3)n2)c1", "note": "[GW659009]", "%Inh": 26},
      {"compound": "Cl.c1ccc(-c2ccc3c(Nc4ccc5[nH]ccc5c4)ccnc3c2)nc1", "note": "[GW440138]", "%Inh": 0},
      {"compound": "CN1CCN(CCCNc2nccc(-c3c(-c4ccc(F)cc4)nn4cc(C(F)(F)F)ccc34)n2)CC1", "note": "[GW621581]", "%Inh": 58},
      {"compound": "O=C(Nc1n[nH]c2cc(-c3ccoc3)ccc12)C1CC1", "note": "[SB-738481]", "%Inh": 8},
      {"compound": "COc1cccc(C2=C(Nc3ccc(Cl)c(C(=O)O)c3)C(=O)NC2=O)c1", "note": "[SB-390769]", "%Inh": 52},
      {"compound": "COc1cccc(-c2ccc3c(NC(=O)C4CC4)n[nH]c3n2)c1", "note": "[SB-710903]", "%Inh": 29},
      {"compound": "COc1cccc(NC(=O)NC2CCN(c3ccnc(Nc4cc(OC)c(OC)c(OC)c4)n3)C2)c1", "note": "(stereo not shown) [GSK1379763]", "%Inh": 28},
      {"compound": "CN(C)S(=O)(=O)c1cc(-c2ccc3nccc(-c4cccc(S(N)(=O)=O)c4)c3c2)cnc1N", "note": "[GSK1669921]", "%Inh": 17},
      {"compound": "Cn1cc(-c2ccc3c(c2)CCN3C(=O)Cc2cccc(F)c2)c2c(N)ncnc21", "note": "[GSK2603358]", "%Inh": 12},
      {"compound": "COc1ccc(CNC(=O)NC2CCN(c3ccnc(Nc4ccc(F)cc4)n3)CC2)cc1", "note": "[GSK1379788]", "%Inh": 11},
      {"compound": "O=C(Nc1cccc(-c2nn3ccccc3c2-c2ccnc(Nc3cccc(F)c3)n2)c1)c1c(F)ccc(F)c1Cl", "note": "[GSK357952]", "%Inh": 11},
      {"compound": "Cl.Cl.NCC(NCc1ccc(-c2ccnc3[nH]ccc23)s1)c1ccccc1", "note": "(stereo not shown) [GSK1321565]", "%Inh": 24},
      {"compound": "CCc1ccc(-c2ccc3c(c2)-c2c(cnn2C)S(=O)(=O)N3C)cc1", "%Inh": 0},
      {"compound": "O=C(O)C(F)(F)F.O=C(O)C(F)(F)F.O=c1[nH]ccc2nc(N[C@@H]3CCCNC3)nc(Nc3ccc(S(=O)(=O)N4CCOCC4)cc3)c12", "note": "[GSK2177277]", "%Inh": 99.4},
      {"compound": "Cc1occc1-c1ncc(OC[C@@H](N)Cc2c[nH]c3ccccc23)cc1-c1ccc2[nH]nc(C)c2c1.O=C(O)C(F)(F)F", "note": "[GSK682037]", "%Inh": 24},
      {"compound": "COCCOCCOc1cc2ncc3c4ccc(C#N)cc4[nH]c3c2cc1OC", "%Inh": 5},
      {"compound": "CN(C)Cc1ccc(-c2ccc3c(Nc4ccc(Oc5ccccn5)cc4)ccnc3c2)o1", "note": "[GW567148]", "%Inh": 19},
      {"compound": "Cc1ccc(C(=O)N2CC[C@@H](O)C2)cc1-n1c(C)cc(OCc2ccc(F)cc2F)c(Br)c1=O", "%Inh": 14},
      {"compound": "Cn1cc(-c2[nH]c3cc(NC(=O)[C@H](N)C4CCCCC4)cc4c3c2C=NNC4=O)cn1", "%Inh": 0},
      {"compound": "COc1cc(Nc2nccc(-c3c(-c4cccc(NC(=O)c5c(F)cccc5F)c4)nn4ncccc34)n2)cc(OC)c1OC", "note": "[GSK327238]", "%Inh": 39},
      {"compound": "CC(=O)Nc1nc2cnc(Nc3cc(NC(=O)c4cccc(C5(C#N)CC5)c4Cl)ccc3C)nc2s1", "%Inh": 0},
      {"compound": "Cc1ccc(C(=O)Nc2ccc(Nc3ccnc4cc(-c5nccs5)ccc34)cc2O)cc1.Cl", "note": "[GW494702]", "%Inh": 18},
      {"compound": "Nc1ncc(-c2cccnc2)c2scc(-c3ccc4c(c3)CCN4C(=O)Cc3ccccc3)c12", "note": "[GSK683281]", "%Inh": 22}
    ]}
  ]
}
